Test results taken from PubChem BioAssay AID1159580 (chemical genetic matrix, 2015).
In all, about 5,500 compounds went through this assay and about 2,000 (36%) were called active. Another 18% or so got no clear call; they are omitted. Rule as the data show it: active = normalized growth mostly below about 0.91 (no sharp cut-off); inconclusive = no clear call, values can overlap the other calls; inactive = mostly above about 0.92. The list shows a part of the results.

Test: chemical genetic growth profiling, strain panel (AID 1159580);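 also: tested at 20 µM; growth read once vehicle control cultures reached saturation at 30 °C; 1 = growth at the plate median or of vehicle wells; lower values mean less growth of the strain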
Details: growth OD

Measured: normalized growth

CC(=O)O[C@H]1CC[C@@]2(C)C(=CCC3C2CC[C@@]2(C)C3CC[C@@H]2C(C)CCCC(C)C)C1 (stereo partly drawn)
inactive: S. cerevisiae deletion strains, locus YJR066W, strain TOR1, active compounds read low 0.96 | S. cerevisiae deletion strains, locus YKL009W, strain mrt4, active compounds read low 1.05 | S. cerevisiae deletion strains, locus YKL068W, active compounds read low 1 | S. cerevisiae deletion strains, locus YKL085W, strain MDH1 (second series), active compounds read low 1.01 | S. cerevisiae deletion strains, locus YKL085W, strain MDH1, active compounds read low 1.01 | S. cerevisiae deletion strains, locus YKL160W, strain elf1, active compounds read low 0.997 | S. cerevisiae deletion strains, locus YKL190W, strain CNB1, active compounds read low 1.01 | S. cerevisiae deletion strains, locus YKR001C, strain vps1, active compounds read low 1.06 | S. cerevisiae deletion strains, locus YKR026C, strain gcn3, active compounds read low 0.991 | S. cerevisiae deletion strains, locus YKR091W, strain srl3, active compounds read low 0.998 | S. cerevisiae deletion strains, locus YLL001W, strain dnm1, active compounds read low 0.997 | S. cerevisiae deletion strains, locus YLL026W, active compounds read low 0.995 | S. cerevisiae deletion strains, locus YLL041C, strain sdh2, active compounds read low 0.995 | S. cerevisiae deletion strains, locus YLR027C, strain aat2, active compounds read low 0.979 | S. cerevisiae deletion strains, locus YLR039C, strain RIC1, active compounds read low 1.08 | S. cerevisiae deletion strains, locus YLR058C, strain SHM2, active compounds read low 1.01 | S. cerevisiae deletion strains, locus YLR102C, strain apc9, active compounds read low 1.01 | S. cerevisiae deletion strains, locus YLR113W, strain HOG1, active compounds read low 0.95 | S. cerevisiae deletion strains, locus YLR221C, strain rsa3, active compounds read low 0.979 | S. cerevisiae deletion strains, locus YLR258W, strain gsy2, active compounds read low 1.01 | S. cerevisiae deletion strains, locus YLR262C, strain YPT6 (second series), active compounds read low 1.01 | S. cerevisiae deletion strains, locus YLR262C, strain YPT6, active compounds read low 1.14 | S. cerevisiae deletion strains, locus YLR268W, strain sec22, active compounds read low 1.03 | S. cerevisiae deletion strains, locus YLR320W, strain mms22, active compounds read low 0.98 | S. cerevisiae deletion strains, locus YLR330W, strain CHS5, active compounds read low 1.02 | S. cerevisiae deletion strains, locus YLR342W, strain FKS1 (second series), active compounds read low 1.07 | S. cerevisiae deletion strains, locus YLR342W, strain FKS1, active compounds read low 0.994 | S. cerevisiae deletion strains, locus YLR357W, strain rsc2, active compounds read low 0.985 | S. cerevisiae deletion strains, locus YLR370C, strain arc18, active compounds read low 0.991 | S. cerevisiae deletion strains, locus YLR371W, strain rom2, active compounds read low 1.02 | S. cerevisiae deletion strains, locus YLR384C, strain iki3, active compounds read low 1.01 | S. cerevisiae deletion strains, locus YLR418C, strain cdc73, active compounds read low 1.04 | S. cerevisiae deletion strains, locus YML016C, strain PPZ1, active compounds read low 1.01 | S. cerevisiae deletion strains, locus YML032C, strain rad52, active compounds read low 1.02 | S. cerevisiae deletion strains, locus YML120C, strain ndi1, active compounds read low 1 | S. cerevisiae deletion strains, locus YML124C, strain tub3, active compounds read low 1.02 | S. cerevisiae deletion strains, locus YMR058W, strain fet3, active compounds read low 0.913 | S. cerevisiae deletion strains, locus YMR078C, strain ctf18, active compounds read low 1.02 | S. cerevisiae deletion strains, locus YMR125W, strain sto1, active compounds read low 0.995 | S. cerevisiae deletion strains, locus YMR129W, active compounds read low 0.997 | S. cerevisiae deletion strains, locus YMR205C, strain PFK2, active compounds read low 1 | S. cerevisiae deletion strains, locus YMR223W, strain ubp8, active compounds read low 1.03 | S. cerevisiae deletion strains, locus YMR231W, strain pep5, active compounds read low 0.965 | S. cerevisiae deletion strains, locus YMR307W, strain GAS1, active compounds read low 1.03 | S. cerevisiae deletion strains, locus YNL067W, strain RPL9B, active compounds read low 1.02 | S. cerevisiae deletion strains, locus YNL071W, strain lat1, active compounds read low 0.999 | S. cerevisiae deletion strains, locus YNL128W, strain TEP1, active compounds read low 1.02 | S. cerevisiae deletion strains, locus YNL153C, strain GIM3, active compounds read low 1.02 | S. cerevisiae deletion strains, locus YNL183C, strain NPR1, active compounds read low 0.906 | S. cerevisiae deletion strains, locus YNL209W, strain ssb2, active compounds read low 0.999 | S. cerevisiae deletion strains, locus YNL233W, strain BNI4, active compounds read low 1 | S. cerevisiae deletion strains, locus YNL248C, strain rpa49, active compounds read low 1 | S. cerevisiae deletion strains, locus YNL250W, strain rad50, active compounds read low 1.02 | S. cerevisiae deletion strains, locus YNL271C, strain bni1, active compounds read low 1.04 | S. cerevisiae deletion strains, locus YNL298W, strain CLA4, active compounds read low 1.02 | S. cerevisiae deletion strains, locus YNL307C, strain MCK1, active compounds read low 1.03 | S. cerevisiae deletion strains, locus YNL322C, strain KRE1 (second series), active compounds read low 0.989 | S. cerevisiae deletion strains, locus YNR049C, strain mso1, active compounds read low 0.988 | S. cerevisiae deletion strains, locus YNR052C, strain pop2, active compounds read low 1.02 | S. cerevisiae deletion strains, locus YOL012C, strain htz1 0.984 | S. cerevisiae deletion strains, locus YOL147C, strain pex11, active compounds read low 1.02 | S. cerevisiae deletion strains, locus YOR001W, strain rrp6, active compounds read low 0.974 | S. cerevisiae deletion strains, locus YOR061W, strain CKA2, active compounds read low 1.01 | S. cerevisiae deletion strains, locus YOR069W, strain VPS5, active compounds read low 1.01 | S. cerevisiae deletion strains, locus YOR070C, strain gyp1, active compounds read low 0.989 | S. cerevisiae deletion strains, locus YOR080W, strain dia2, active compounds read low 0.983 | S. cerevisiae deletion strains, locus YOR083W, strain WHI5, active compounds read low 1.01 | S. cerevisiae deletion strains, locus YOR106W, strain vam3, active compounds read low 1.04 | S. cerevisiae deletion strains, locus YOR136W, strain idh2, active compounds read low 1.03 | S. cerevisiae deletion strains, locus YOR144C, strain elg1, active compounds read low 1.02 | S. cerevisiae deletion strains, locus YOR184W, strain ser1, active compounds read low 1.02 | S. cerevisiae deletion strains, locus YOR231W, strain MKK1, active compounds read low 0.972 | S. cerevisiae deletion strains, locus YOR265W, strain rbl2, active compounds read low 0.995 | S. cerevisiae deletion strains, locus YOR270C, strain vph1, active compounds read low 1.04 | S. cerevisiae deletion strains, locus YOR290C, strain snf2, active compounds read low 1 | S. cerevisiae deletion strains, locus YOR316C, strain cot1, active compounds read low 1.02 | S. cerevisiae deletion strains, locus YPL051W, strain arl3, active compounds read low 0.982 | S. cerevisiae deletion strains, locus YPL078C, strain atp4, active compounds read low 1.01 | S. cerevisiae deletion strains, locus YPL106C, strain sse1, active compounds read low 0.975 | S. cerevisiae deletion strains, locus YPL240C, strain hsp82, active compounds read low 1 | S. cerevisiae deletion strains, locus YPL241C, strain CIN2, active compounds read low 1.01 | S. cerevisiae deletion strains, locus YPL256C, strain CLN2, active compounds read low 0.964 | S. cerevisiae deletion strains, locus YPR119W, strain clb2, active compounds read low 1.01 | S. cerevisiae deletion strains, locus YPR141C, strain kar3, active compounds read low 1.02 | S. cerevisiae deletion strains, locus YPR163C, strain tif3, active compounds read low 1.04 | S. cerevisiae deletion strains, locus YPR167C, strain met16, active compounds read low 1.03 | S. cerevisiae deletion strains, strain wtn01, active compounds read low 1.04 | S. cerevisiae strains, strain wild type, active compounds read low 1.01
